Where a name gives a salt, the structure may show the parent alone.
Columns and labels:
Assay in all cases: Euclidean distance of Cell Painting phenotypic profile (signed KS, 77 features) to DMSO centroid (dimensionless distance); 5 or 10 uM (library dependent); higher = stronger phenotypic change vs DMSO (phenoactivity)
Conditions in all cases: 48 h
[1] = test system: 786-O
Procedure, shortened: (§1)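 At 10 or 5 uM, as set by the library, and 0.1% DMSO final, compounds were applied for 48 h to five cancer lines and one healthy fibroblast line. Stained cells were imaged confocally at 20X in 9 fields per well, and Harmony extracted 77 features scored as signed Kolmogorov-Smirnov statistics against vehicle wells on the same plate. Profiles underwent plate-position correction, correlation weighting and replicate averaging at the top dose. Phenoactivity is the Euclidean distance from each such profile to the median vehicle profile.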

[2] = test system: A549
Procedure, shortened: as §1

[3] = test system: DU145
Procedure, shortened: as §1

[4] = test system: FB
Procedure, shortened: as §1

[5] = test system: HEPG2
Procedure, shortened: as §1

[6] = test system: OVCAR4
Procedure, shortened: as §1

Row | SMILES | Euclidean distance [1] | Euclidean distance [2] | Euclidean distance [3] | Euclidean distance [4] | Euclidean distance [5] | Euclidean distance [6]
1 | Cc1cccc(C)c1OCC(=O)N[C@@H](Cc1ccccc1)[C@@H](O)C[C@H](Cc1ccccc1)NC(=O)[C@H](C(C)C)N1CCCNC1=O [Lopinavir] | 2.06 | 1.69 | 1.44 | 1.1 | 0.896 | 1.92
2 | O=NN(CCCl)C(=O)NC1CCCCC1 [Lomustine] | 0.894 | 0.833 | 0.869 | 1.05 | 0.457 | 1
3 | C[C@@H]1O[C@@H](Oc2c(-c3ccc(O)c(O)c3)oc3cc(O)cc(O)c3c2=O)[C@H](O)[C@H](O)[C@H]1O [Quercitrin] | 1.05 | 1.14 | 0.64 | 1.09 | 0.738 | 0.915
4 | CCn1c(N)c(C(=O)NC)c(=O)c2ccc(C#CC(C)(O)COC)nc21 (stereo unspecified) | 0.634 | 0.765 | 0.681 | 1.97 | 1.53 | 0.668
5 | C=CC(=O)N1CCC[C@@H](n2nc(-c3ccc(Oc4ccccc4)cc3)c3c(N)ncnc32)C1 | 1.76 | 2.16 | 2.61 | 2.35 | 1.42 | 2.38
6 | CC(=O)S[C@@H]1CC2=CC(=O)CC[C@]2(C)[C@H]2CC[C@@]3(C)[C@@H](CC[C@@]34CCC(=O)O4)[C@H]12 [Spironolactone] | 0.955 | 0.839 | 1.3 | 1.04 | 0.705 | 0.776
7 | OC(CN1CCN(c2cccc(Cl)c2)CC1)C(c1ccccc1)c1ccccc1 (stereo unspecified) | 1.08 | 1.33 | 0.908 | 1.03 | 0.858 | 1.16
8 | O=C(Nc1ccccc1)c1ccccc1O [Salicylanilide] | 0.807 | 0.631 | 0.393 | 0.532 | 0.798 | 0.892
9 | CC(=O)Oc1cccc2c1C(=O)c1c(OC(C)=O)cc(C(=O)O)cc1C2=O [Diacerein] | 0.962 | 0.94 | 1.19 | 1.22 | 0.429 | 1.51
10 | OC[C@H]1O[C@H](O[C@H]2O[C@H](CO)[C@@H](O)[C@H](O)[C@H]2O)[C@H](O)[C@@H](O)[C@@H]1O [D-(+)-Trehalose dihydrate] | 0.894 | 1.33 | 1.15 | 1.04 | 0.672 | 1.09
11 | CC(C)C[C@H](NC(=O)[C@@H](COC(C)(C)C)NC(=O)[C@H](Cc1ccc(O)cc1)NC(=O)[C@H](CO)NC(=O)[C@H](Cc1c[nH]c2ccccc12)NC(=O)[C@H](Cc1cnc[nH]1)NC(=O)[C@@H]1CCC(=O)N1)C(=O)N[C@@H](CCCNC(=N)N)C(=O)N1CCC[C@H]1C(=O)NNC(N)=O [Goserelin Acetate] | 1.49 | 0.535 | 2.39 | 0.568 | 0.784 | 1.07
12 | CC1(C)O[C@@H]2C[C@H]3[C@@H]4CCC5=CC(=O)C=C[C@]5(C)[C@H]4[C@@H](O)C[C@]3(C)[C@]2(C(=O)CO)O1 [Desonide] | 1.09 | 1.9 | 2.27 | 1.55 | 0.639 | 1.61
13 | O=C1C(CC[S+]([O-])c2ccccc2)C(=O)N(c2ccccc2)N1c1ccccc1 (racemic) [(+/-)-Sulfinpyrazone] | 1.01 | 1.79 | 1.38 | 1.22 | 0.755 | 0.993
14 | Cc1ncc([N+](=O)[O-])n1CCO [Metronidazole] | 0.797 | 0.775 | 0.948 | 1.08 | 0.943 | 1.6
15 | Cc1cn(-c2cc(NC(=O)c3ccc(C)c(Nc4nccc(-c5cccnc5)n4)c3)cc(C(F)(F)F)c2)cn1 [Nilotinib hydrochloride] | 2.28 | 4.11 | 3.01 | 1.85 | 3.37 | 3.14
16 | CN(C)CCc1c[nH]c2ccc(Cn3cncn3)cc12 [Rizatriptan Benzoate] | 1.43 | 1.08 | 1.46 | 2.54 | 1.06 | 2.42
17 | O=C(c1ccc(/C=C/c2n[nH]c3ccccc23)cc1)N1CCNCC1 | 3.16 | 3.89 | 3.66 | 3.31 | 2.78 | 3.53
18 | CO/N=C(\C(=O)N[C@@H]1C(=O)N2C(C(=O)O)=C(COC(C)=O)CS[C@H]12)c1csc(N)n1 [Cefotaxime sodium] | 1.09 | 0.485 | 0.877 | 0.644 | 0.409 | 0.706
19 | CC1(C)S[C@@H]2[C@H](NC(=O)Cc3ccccc3)C(=O)N2[C@H]1C(=O)O [Benzylpenicillin potassium] | 1.15 | 0.89 | 1.18 | 0.93 | 0.711 | 1.48
20 | Clc1ccc(C(Cn2ccnc2)OCc2c(Cl)cccc2Cl)c(Cl)c1 (stereo unspecified) [Isoconazole nitrate] | 1.02 | 0.91 | 1.26 | 0.868 | 0.714 | 1.04
21 | COc1cc(O)c(C(=O)Nc2nc(C(=O)NCCN(C(C)C)C(C)C)cs2)cc1OC [Acotiamide] | 1.22 | 0.413 | 0.881 | 0.785 | 0.356 | 0.831
22 | Cc1ccc(=O)n(-c2ccccc2)c1 [Pirfenidone] | 1.25 | 0.718 | 1.64 | 0.845 | 0.297 | 1.38
23 | CC(=O)NCCCS(=O)(=O)O [Acamprosate Calcium] | 0.651 | 0.371 | 0.781 | 0.789 | 0.967 | 0.839

Row | SMILES | Euclidean distance [1] | Euclidean distance [2] | Euclidean distance [3] | Euclidean distance [4] | Euclidean distance [5] | Euclidean distance [6]
24 | CC1Cc2ccccc2N1NC(=O)c1ccc(Cl)c(S(N)(=O)=O)c1 (stereo unspecified) [Indapamide] | 0.856 | 0.679 | 1.26 | 0.772 | 1.91 | 1.41
25 | CO/N=C1\C[C@]2(C[C@@H]3C[C@@H](C/C=C(\C)C[C@@H](C)/C=C/C=C4\CO[C@@H]5[C@H](O)C(C)=C[C@@H](C(=O)O3)[C@]45O)O2)O[C@H](/C(C)=C/C(C)C)[C@H]1C [Moxidectin] | 3.17 | 2.11 | 2.44 | 1.21 | 0.757 | 1.63
26 | CCC(=O)O[C@H]1[C@H](O[C@@H]2[C@@H](C)[C@H](O[C@H]3C[C@@](C)(OC)[C@@H](O)[C@H](C)O3)[C@@H](C)C(=O)O[C@H](CC)[C@@](C)(O)[C@H](O)[C@@H](C)C(=O)[C@H](C)C[C@@]2(C)O)O[C@H](C)C[C@@H]1N(C)C [Erythromycin estolate] | 0.939 | 1.04 | 1.77 | 1.82 | 0.988 | 1.19
27 | COc1ccc(/C=C/C(=O)Nc2ccccc2C(=O)O)cc1OC [Trans-Tranilast] | 1.43 | 0.649 | 0.604 | 1.18 | 0.865 | 0.917
28 | Cc1nc2n(c(=O)c1CCN1CCC(c3noc4cc(F)ccc34)CC1)CCCC2O (stereo unspecified) [Paliperidone] | 0.901 | 0.427 | 0.828 | 0.783 | 0.494 | 0.895
29 | CC(=O)[C@@]1(O)CC[C@H]2[C@@H]3C[C@H](C)C4=CC(=O)C=C[C@]4(C)[C@@]3(F)[C@@H](O)C[C@@]21C [Fluorometholone] | 0.819 | 2.59 | 1.54 | 1.73 | 1.04 | 1.8
30 | CO[C@H]1O[C@@H]2O[C@@]3(C)CC[C@H]4[C@H](C)CC[C@@H]([C@H]1C)[C@@]24OO3 [Artemether] | 1.43 | 1.11 | 0.712 | 1.28 | 0.672 | 1.26
31 | C#Cc1cccc(Nc2ncnc3cc(OCCOC)c(OCCOC)cc23)c1 [Erlotinib] | 1.68 | 2.34 | 1.94 | 3.62 | 0.991 | 1.87
32 | OC[C@@H](O)[C@@H](O[C@@H]1O[C@H](CO)[C@H](O)[C@H](O)[C@H]1O)[C@H](O)[C@@H](O)CO [Lactitol] | 0.637 | 0.843 | 0.537 | 0.733 | 0.29 | 1.17
33 | CN1CCc2c(c3ccccc3n2Cc2ccc(C(=O)NO)cc2)C1 [Tubastatin A HCl] | 0.602 | 0.832 | 0.783 | 1.34 | 0.601 | 0.657
34 | Nc1n[n+]([O-])c2ccccc2[n+]1[O-] [Tirapazamine] | 2.03 | 1.01 | 0.984 | 2.3 | 2.21 | 1.52
35 | OB1OCc2cc(F)ccc21 [Tavaborole (AN-2690)] | 0.735 | 0.76 | 0.961 | 1.16 | 0.354 | 0.974
36 | CCc1cnn2c(NCc3ccc[n+]([O-])c3)cc(N3CCCC[C@H]3CCO)nc12 | 3.35 | 2.78 | 3.2 | 3.11 | 2.64 | 3.58
37 | O=C1C(O)=C([C@H]2CC[C@H](c3ccc(Cl)cc3)CC2)C(=O)c2ccccc21 [Atovaquone] | 1.3 | 0.846 | 1.08 | 1.41 | 0.566 | 1.08
38 | CC(C)(O)[C@H]1CC[C@@](C)([C@H]2[C@@H](O)C[C@@]3(C)[C@@H]4C[C@H](O[C@@H]5O[C@H](CO)[C@@H](O)[C@H](O)[C@H]5O)[C@H]5C(C)(C)[C@@H](O[C@@H]6OC[C@@H](O)[C@H](O)[C@H]6O)CC[C@@]56C[C@@]46CC[C@]23C)O1 [Astragaloside A] | 4.07 | 3.46 | 3.2 | 2.61 | 2.19 | 3.11
39 | Nc1ccn([C@H]2CC[C@@H](CO)O2)c(=O)n1 [Zalcitabine] | 1.06 | 0.768 | 1.6 | 0.942 | 2.07 | 1.13
40 | CCCCC[C@H](O)/C=C/[C@H]1[C@H](O)CC(=O)[C@@H]1C/C=C\CCCC(=O)O [Prostaglandin E2 (PGE2)] | 1.77 | 0.85 | 0.915 | 1.08 | 0.522 | 1.33
41 | C#C[C@]1(O)CC[C@H]2[C@@H]3CCC4=CC(=O)CC[C@@H]4[C@H]3C(=C)C[C@@]21CC [Etonogestrel] | 0.851 | 0.713 | 0.98 | 1.21 | 0.628 | 1.03
42 | C=C[C@](C)(O)CC[C@@H]1[C@@]2(C)CCCC(C)(C)[C@@H]2CC[C@@]1(C)O [Sclareol] | 0.617 | 0.762 | 0.574 | 0.717 | 0.546 | 1.39
43 | CN(C)[C@@H]1C(O)=C(C(N)=O)C(=O)[C@@]2(O)C(O)=C3C(=O)c4c(O)ccc(Cl)c4[C@@H](O)[C@H]3C[C@@H]12 [Demeclocycline HCl] | 0.985 | 0.836 | 0.951 | 1.05 | 0.887 | 1.53
44 | CC(C)CN(C[C@@H](O)[C@H](Cc1ccccc1)NC(=O)O[C@H]1CCOC1)S(=O)(=O)c1ccc(N)cc1 [Amprenavir] | 1.35 | 1.29 | 1.22 | 1.22 | 1.26 | 1.6
45 | CCCS(=O)(=O)Nc1ccc(F)c(C(=O)c2c[nH]c3ncc(Cl)cc23)c1F | 0.904 | 1.4 | 0.951 | 1.12 | 2.17 | 0.992
46 | CC[C@@H]([C@H](C)O)n1ncn(-c2ccc(N3CCN(c4ccc(OC[C@@H]5CO[C@@](Cn6cncn6)(c6ccc(F)cc6F)C5)cc4)CC3)cc2)c1=O [Posaconazole] | 3.81 | 2.06 | 2.09 | 2.3 | 1.43 | 1.21
